The source made the active and inactive calls. Calls come from the whole dose curve; as a rule, active = well fitted curve in the direction sought with a large enough effect in the repeat runs; inconclusive = weak or mixed curves; inactive = flat fitted curve, though single readings scatter.
% is set by controls: 0 for no effect and ±100 for the full control effect.

The nature of the assay: qHTS assay to test for compound auto fluorescence at 590 nm (red) in HepG2 cells (AID 720674). To be noted: HepG2 autofluorescence, red 540/590 nm, 1 h; series mostly up to 91.3 µM; fluorescence, relative to Rose Bengal: at the top concentration. The source says:
U.S. Tox21 Program National Center for Advancing Translational Sciences [NCATS] NIH Chemical Genomics Center [NCGC] U.S. Environmental Protection Agency [EPA] National Institutes of Environmental Health Sciences [NIEHS] National Toxicology Program [NTP] U.S. Food and Drug Administration [FDA] Tox21 Assay Overview: Compound auto fluorescence often interferes with screening of the compound library against various biological targets and signaling pathways. Some of these compounds may have fluorophoric properties. Such properties may interfere with the assay outputs resulting in false positives and/or negatives. To decrease such complications and ensure the compound activities are relevant in terms of biological response, the Tox21 10K compound library was screened for auto fluorescence. From the fluorophores used as reporter signals in our screening assays, the auto fluorescence equivalencies of compounds against three fluorophores have been evaluated: Triamterene, Fluorescein and Rose Bengal sodium for blue, green and red fluorescence, respectively. The fluorescence intensities were measured using Excitation/Emission wavelengths at 405/460nm, 485/535nm and 540/590nm for blue, green and red labels, respectively. This assay includes the red fluorescence data.
Tox21 Assay Protocol Summary: 2,000 HepG2 cells in 5 uL of culture medium (MEM containing 10% FBS) per well were dispensed into black wall/clear bottom 1536-well plates using a Multidrop Combi Dispenser (ThermoFisher Scientific, Waltham, MA). The assay plates were incubated overnight at 37 C to allow cell attachment to the well bottom, followed by the transfer of 23 nL compound or DMSO vehicle by a pintool work station (Kalypsys , San Diego, CA). After the assay plates were incubated for 1 hr at 37 C and 5% CO2, fluorescence intensities in the assay plates were measured by an Envision (PerkinElmer, Shelton, CT) plate reader using three labels for measuring blue, green and red fluorescence at […] 460, 535 and 590 nm respectively.
For orientation: Quantitative high-throughput screening tests each substance at several concentrations.
In the case of `CC(=O)O[C@@H]1CC2CCC1(C)C2(C)C` (stereo not given in full), the compound was classed as inactive.
As to `O=[N+]([O-])c1c(Cl)cc(Cl)cc1Cl`, the “fluorescence, relative to Rose Bengal” value was -0.114% (inactive).
In the case of `COc1ccc2c(c1)c1c3n2CCN(C)C3=NCC1`, the “fluorescence, relative to Rose Bengal” value is -0.178% [at 46 µM] (inactive).
On to `O=C1CCCCO1`, for which the “fluorescence, relative to Rose Bengal” value was -0.415% (inactive).
For `OC[C@H]1O[C@@H](O[C@@H]2[C@@H](CO)O[C@](O)(CO)[C@H]2O)[C@H](O)[C@@H](O)[C@H]1O`, the “fluorescence, relative to Rose Bengal” value is 0.0579% [at 46 µM] (inactive).
Consider `Fc1ccccc1`, for which the “fluorescence, relative to Rose Bengal” value is -0.226% (inactive).
In the case of `CC1=C(O)C(=O)C(C)O1` (stereo not given), the “fluorescence, relative to Rose Bengal” value is -0.0207% [at 95.7 µM] (inactive).
`CC(C)NCC(O)c1ccc2ccccc2c1` (stereo not given): the “fluorescence, relative to Rose Bengal” value was 0.056% [at 46 µM] (inactive).
Regarding `C=Cc1ccc(C(C)(C)C)cc1`, the “fluorescence, relative to Rose Bengal” value is 0.163% (inactive).
Take `CC1c2ccccc2CN1NC(=O)c1ccc(Cl)c(S(N)(=O)=O)c1` (stereo not given): the “fluorescence, relative to Rose Bengal” value was -0.632% [at 46 µM] (inactive).
With `CC/C=C\CCOC(=O)c1ccccc1O`, the “fluorescence, relative to Rose Bengal” value is 0.227% (inactive).
For `CC(=O)CCc1ccc(OC(C)=O)cc1`, the “fluorescence, relative to Rose Bengal” value was 0.0355% (inactive).
In the case of `CN1CCOC(c2ccccc2)c2ccccc2C1` (stereo not given), the fluorescence, relative to Rose Bengal was -0.228% [at 18.6 µM] (inactive).
Take `CC(C)[C@H]1CC[C@H](C)C[C@@H]1O`: the “fluorescence, relative to Rose Bengal” value is -0.234% [at 95.7 µM] (inactive).
As to `NCC1(Cc2noc(=O)[nH]2)CCCCC1`, the “fluorescence, relative to Rose Bengal” value is 0.0478% (inactive).
As to `N#Cc1cscn1`, the “fluorescence, relative to Rose Bengal” value was 0.0069% (inactive).
On to `C/C(CC(C)C)=N\O`, for which the “fluorescence, relative to Rose Bengal” value was -0.193% (inactive).
Take `CCCCCCCCCCCCCCC(=O)NC(CO)CCCCCCCCCCCCCC` (stereo not given): the “fluorescence, relative to Rose Bengal” value is -0.118% (inactive).
Take `CCOC(=O)CC1(C)OCC(C)O1` (stereo not given): the “fluorescence, relative to Rose Bengal” value is -0.0948% (inactive).
With `CC(=O)OCC(=O)Nc1cc(C#N)cc(NC(=O)COC(C)=O)c1Cl`, the “fluorescence, relative to Rose Bengal” value is -0.198% [at 46 µM] (inactive).
As to `O=NN(CCCl)C(=O)NC1CCCCC1`, the “fluorescence, relative to Rose Bengal” value is -0.65% [at 46 µM] (inactive).
Same read-out and setting: then `Cc1ccc2c(c1)C(=O)c1ccccc1C2=O`, with -0.199% (inactive); and `OCC1CCC(CO)CC1` (stereo not given), with -0.156% (inactive).
Consider `CCC(=O)CC`, for which the “fluorescence, relative to Rose Bengal” value is -0.0744% (inactive).
In the case of `NCc1ccc(S(N)(=O)=O)cc1`, the fluorescence, relative to Rose Bengal is -0.36% [at 18.6 µM] (inactive).
The same measure, in the same setting: then `CCCCCC/C=C/C(=O)OC`, with 0.0694% (inactive); and `c1ccc(-c2nn[nH]n2)cc1`, with 0.0647% (inactive).
In the case of `O=C(CCCCC(=O)Nc1c(I)cc(I)c(C(=O)O)c1I)Nc1c(I)cc(I)c(C(=O)O)c1I`, the “fluorescence, relative to Rose Bengal” value is -0.218% [at 46 µM] (inactive).
Take `Cn1c(=O)c2[nH]c(Br)nc2n(C)c1=O`: the “fluorescence, relative to Rose Bengal” value was -0.0113% [at 46 µM] (inactive).
`COP(=O)(O)OP(=O)(O)OC`: the “fluorescence, relative to Rose Bengal” value is -0.0213% (inactive).
On to `O=C[O][Al]([O]C=O)[O]C=O`, for which the “fluorescence, relative to Rose Bengal” value is 0.15% (inactive).
As for `COc1ccc(CCO)cc1`, the “fluorescence, relative to Rose Bengal” value is 0.317% (inactive).
Take `COC(=O)c1ccccc1C(=O)O`: the “fluorescence, relative to Rose Bengal” value is 0.104% (inactive).
On to `COC(=O)/C=C\C(=O)O`, for which the “fluorescence, relative to Rose Bengal” value is -0.247% (inactive).
Turning to `C=C(C)[C@@H]1CC=C(C)CC1`, the “fluorescence, relative to Rose Bengal” value is -0.658% (inactive).
As for `COC(=O)c1cccc(Cl)c1`, the “fluorescence, relative to Rose Bengal” value was 0.0174% (inactive).
Still for that read-out and setting: under `CCCCC1CCC(O)CC1` (stereo not given) stands -0.0183% (inactive); under `C[Si]1(C)O[Si](C)(C)O[Si](C)(C)O[Si](C)(C)O[Si](C)(C)O1`, 0.364% (inactive); under `CN(C)C(C)(C)CO`, 0.0072% (inactive).
With `CC(C)CCOC(=O)c1ccccc1`, the “fluorescence, relative to Rose Bengal” value was 0.274% (inactive).

These data come from PubChem BioAssay (Tox21).
